From ChEMBL document CHEMBL1961873, “Compounds: GSK PKIS; Assays: Nanosyn kinase panel” (2012) come the findings set out here.

A word on the inhibition: it is the change of the read-out against control, counted positive when it falls.

In assay [1] the target is Tyrosine-protein kinase Fyn (Homo sapiens) (UniProt P06241). To be noted: at 1 µM.
Assay [2] concerns the target Tyrosine-protein kinase HCK (Homo sapiens) (UniProt P08631). The note with it: at 0.1 µM.
The target is the same in assay [3]. The note with it: at 1 µM.
Assay [4] deals with Insulin-like growth factor 1 receptor (Homo sapiens) (UniProt P08069). The note with it: at 0.1 µM.
Assay [5] has the same target. To be noted: at 1 µM.
In assay [6] the target is Insulin receptor (Homo sapiens) (UniProt P06213). To be noted: at 0.1 µM.
Sequence of Insulin receptor (Homo sapiens) (P06213 28-758 limits assumed): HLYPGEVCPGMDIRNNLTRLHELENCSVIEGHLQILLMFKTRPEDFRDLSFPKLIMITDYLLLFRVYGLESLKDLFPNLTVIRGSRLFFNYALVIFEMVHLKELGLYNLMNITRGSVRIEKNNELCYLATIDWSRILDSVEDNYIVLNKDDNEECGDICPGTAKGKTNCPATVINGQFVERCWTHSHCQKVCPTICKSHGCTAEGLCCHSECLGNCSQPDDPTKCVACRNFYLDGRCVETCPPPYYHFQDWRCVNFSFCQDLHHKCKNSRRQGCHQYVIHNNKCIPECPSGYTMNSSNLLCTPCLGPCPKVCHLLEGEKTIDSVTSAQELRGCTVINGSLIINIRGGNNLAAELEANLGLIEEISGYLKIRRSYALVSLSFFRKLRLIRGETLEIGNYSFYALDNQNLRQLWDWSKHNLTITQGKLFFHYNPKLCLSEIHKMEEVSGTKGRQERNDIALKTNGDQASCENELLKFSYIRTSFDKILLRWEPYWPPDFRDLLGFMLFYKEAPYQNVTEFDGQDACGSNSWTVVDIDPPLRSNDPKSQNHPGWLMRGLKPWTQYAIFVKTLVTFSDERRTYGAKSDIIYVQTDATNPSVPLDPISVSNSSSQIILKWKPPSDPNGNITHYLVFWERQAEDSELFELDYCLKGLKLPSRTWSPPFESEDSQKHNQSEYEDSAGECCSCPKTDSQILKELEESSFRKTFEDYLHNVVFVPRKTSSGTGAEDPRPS
Sequence of Insulin receptor (Homo sapiens) (P06213 763-1382 limits assumed): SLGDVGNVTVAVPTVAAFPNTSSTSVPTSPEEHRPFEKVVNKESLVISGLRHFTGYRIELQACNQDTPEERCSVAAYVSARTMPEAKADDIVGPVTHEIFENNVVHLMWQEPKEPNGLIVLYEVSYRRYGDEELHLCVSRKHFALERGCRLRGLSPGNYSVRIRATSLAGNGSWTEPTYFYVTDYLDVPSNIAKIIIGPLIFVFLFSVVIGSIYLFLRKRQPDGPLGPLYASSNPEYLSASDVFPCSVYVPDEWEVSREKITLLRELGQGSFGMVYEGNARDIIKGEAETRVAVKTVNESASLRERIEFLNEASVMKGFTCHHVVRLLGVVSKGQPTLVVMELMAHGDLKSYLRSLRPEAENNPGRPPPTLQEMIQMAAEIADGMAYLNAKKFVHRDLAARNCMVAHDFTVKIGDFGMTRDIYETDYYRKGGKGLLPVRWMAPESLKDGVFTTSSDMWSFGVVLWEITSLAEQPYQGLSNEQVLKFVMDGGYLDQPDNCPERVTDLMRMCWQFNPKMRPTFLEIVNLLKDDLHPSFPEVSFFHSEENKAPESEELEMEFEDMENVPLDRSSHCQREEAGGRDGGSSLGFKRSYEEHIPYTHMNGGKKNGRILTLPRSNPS
For assay [7] the target is unchanged. To be noted: at 1 µM.
For assay [8], the target named is Insulin receptor-related protein (Homo sapiens) (UniProt P14616). To be noted: at 0.1 µM.
The target is the same in assay [9]. To be noted: at 1 µM.
For assay [10], the target named is T1, Tyrosine-protein kinase ITK/TSK (Homo sapiens) (UniProt Q08881).
T1 sequence (whole entry): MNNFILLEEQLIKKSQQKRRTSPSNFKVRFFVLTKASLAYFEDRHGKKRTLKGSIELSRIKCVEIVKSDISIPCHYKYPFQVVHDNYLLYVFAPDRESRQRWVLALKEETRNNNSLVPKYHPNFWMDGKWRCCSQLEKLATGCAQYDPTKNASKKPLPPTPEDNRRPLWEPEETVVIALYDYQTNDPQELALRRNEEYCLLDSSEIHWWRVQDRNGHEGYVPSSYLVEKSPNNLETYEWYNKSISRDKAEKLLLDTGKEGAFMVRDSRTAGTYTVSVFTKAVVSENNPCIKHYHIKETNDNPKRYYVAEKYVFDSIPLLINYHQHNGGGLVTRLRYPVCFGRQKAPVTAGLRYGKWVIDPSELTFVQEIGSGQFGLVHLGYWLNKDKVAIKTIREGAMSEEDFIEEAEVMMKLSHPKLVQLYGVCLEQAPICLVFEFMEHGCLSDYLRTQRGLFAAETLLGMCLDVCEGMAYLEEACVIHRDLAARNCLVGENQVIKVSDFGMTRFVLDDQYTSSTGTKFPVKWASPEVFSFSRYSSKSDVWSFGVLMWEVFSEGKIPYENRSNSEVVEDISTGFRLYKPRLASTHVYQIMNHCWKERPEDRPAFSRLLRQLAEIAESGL
The note with it: at 0.1 µM.

For assay [11], the target named is T1, Tyrosine-protein kinase ITK/TSK (Homo sapiens). The note with it: at 1 µM.
The target of assay [12] is Tyrosine-protein kinase JAK1 (Homo sapiens) (UniProt P23458). The note with it: at 0.1 µM.
For assay [13] the target is unchanged. The note with it: at 1 µM.
For assay [14], the target named is Tyrosine-protein kinase JAK2 (Homo sapiens) (UniProt O60674). To be noted: at 0.1 µM.
Sequence of Tyrosine-protein kinase JAK2 (Homo sapiens) (O60674 whole entry): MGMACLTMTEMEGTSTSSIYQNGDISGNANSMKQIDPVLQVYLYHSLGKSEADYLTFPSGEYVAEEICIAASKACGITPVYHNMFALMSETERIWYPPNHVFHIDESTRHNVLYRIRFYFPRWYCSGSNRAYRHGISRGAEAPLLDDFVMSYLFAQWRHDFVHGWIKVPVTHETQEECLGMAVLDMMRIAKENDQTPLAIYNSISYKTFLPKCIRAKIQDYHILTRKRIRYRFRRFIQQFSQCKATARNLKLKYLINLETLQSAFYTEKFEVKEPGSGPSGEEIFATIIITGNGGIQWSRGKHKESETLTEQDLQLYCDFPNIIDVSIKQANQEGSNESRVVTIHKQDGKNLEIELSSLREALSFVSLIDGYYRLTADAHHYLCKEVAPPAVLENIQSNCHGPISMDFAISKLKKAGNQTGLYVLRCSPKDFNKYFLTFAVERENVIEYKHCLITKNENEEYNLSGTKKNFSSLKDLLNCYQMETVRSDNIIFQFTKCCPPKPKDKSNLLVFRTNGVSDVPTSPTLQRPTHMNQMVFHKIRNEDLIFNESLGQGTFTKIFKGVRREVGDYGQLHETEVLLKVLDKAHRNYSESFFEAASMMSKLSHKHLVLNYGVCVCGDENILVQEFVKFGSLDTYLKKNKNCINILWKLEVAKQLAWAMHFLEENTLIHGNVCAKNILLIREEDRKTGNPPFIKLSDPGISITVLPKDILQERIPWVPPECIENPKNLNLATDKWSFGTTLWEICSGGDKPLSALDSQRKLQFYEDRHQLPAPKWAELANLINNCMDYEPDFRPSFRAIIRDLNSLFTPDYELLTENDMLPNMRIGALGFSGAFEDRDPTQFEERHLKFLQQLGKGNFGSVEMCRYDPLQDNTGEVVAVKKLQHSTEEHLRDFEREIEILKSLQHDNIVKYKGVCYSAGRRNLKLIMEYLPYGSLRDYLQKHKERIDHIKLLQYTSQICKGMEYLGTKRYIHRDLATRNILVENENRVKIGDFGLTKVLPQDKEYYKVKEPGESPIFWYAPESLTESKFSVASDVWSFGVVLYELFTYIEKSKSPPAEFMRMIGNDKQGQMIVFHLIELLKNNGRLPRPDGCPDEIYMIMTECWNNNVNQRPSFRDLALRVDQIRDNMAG
Assay [15] has the same target. To be noted: at 1 µM.
Assay [16] addresses T2, Tyrosine-protein kinase JAK3 (Homo sapiens) (UniProt P52333).
T2 sequence (whole entry): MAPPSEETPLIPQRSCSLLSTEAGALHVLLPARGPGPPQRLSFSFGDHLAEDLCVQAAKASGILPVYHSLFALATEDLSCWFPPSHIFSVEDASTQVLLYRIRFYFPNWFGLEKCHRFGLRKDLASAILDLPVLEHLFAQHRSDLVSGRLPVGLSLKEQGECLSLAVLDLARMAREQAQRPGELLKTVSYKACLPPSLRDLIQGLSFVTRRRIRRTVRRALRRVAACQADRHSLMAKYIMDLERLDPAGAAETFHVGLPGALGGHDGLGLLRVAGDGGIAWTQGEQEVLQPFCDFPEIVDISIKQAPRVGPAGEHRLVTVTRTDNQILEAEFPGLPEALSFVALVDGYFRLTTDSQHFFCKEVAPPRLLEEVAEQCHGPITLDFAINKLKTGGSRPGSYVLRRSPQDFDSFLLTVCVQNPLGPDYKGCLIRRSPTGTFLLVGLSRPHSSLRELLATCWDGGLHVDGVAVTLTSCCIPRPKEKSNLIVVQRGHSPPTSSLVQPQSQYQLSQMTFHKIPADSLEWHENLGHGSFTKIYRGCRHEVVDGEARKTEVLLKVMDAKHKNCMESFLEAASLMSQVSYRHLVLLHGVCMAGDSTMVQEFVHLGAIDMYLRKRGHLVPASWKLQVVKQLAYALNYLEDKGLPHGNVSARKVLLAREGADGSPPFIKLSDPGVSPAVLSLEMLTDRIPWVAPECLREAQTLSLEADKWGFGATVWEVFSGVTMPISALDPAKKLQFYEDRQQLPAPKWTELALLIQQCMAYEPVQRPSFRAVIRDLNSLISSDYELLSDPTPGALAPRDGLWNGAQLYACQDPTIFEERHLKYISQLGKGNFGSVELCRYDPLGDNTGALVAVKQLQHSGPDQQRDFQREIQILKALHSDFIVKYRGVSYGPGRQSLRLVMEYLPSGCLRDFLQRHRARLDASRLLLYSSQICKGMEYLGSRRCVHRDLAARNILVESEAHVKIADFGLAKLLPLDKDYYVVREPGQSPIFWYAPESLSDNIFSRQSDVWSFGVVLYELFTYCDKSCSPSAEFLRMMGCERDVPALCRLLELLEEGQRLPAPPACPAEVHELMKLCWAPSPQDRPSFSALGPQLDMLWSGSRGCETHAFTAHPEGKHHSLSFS
The note with it: at 0.1 µM.

Assay [17] concerns the target T2, Tyrosine-protein kinase JAK3 (Homo sapiens). The note with it: at 1 µM.
In assay [18] the target is Vascular endothelial growth factor receptor 2 (Homo sapiens) (UniProt P35968). To be noted: at 0.1 µM.
Sequence of Vascular endothelial growth factor receptor 2 (Homo sapiens) (P35968 whole entry): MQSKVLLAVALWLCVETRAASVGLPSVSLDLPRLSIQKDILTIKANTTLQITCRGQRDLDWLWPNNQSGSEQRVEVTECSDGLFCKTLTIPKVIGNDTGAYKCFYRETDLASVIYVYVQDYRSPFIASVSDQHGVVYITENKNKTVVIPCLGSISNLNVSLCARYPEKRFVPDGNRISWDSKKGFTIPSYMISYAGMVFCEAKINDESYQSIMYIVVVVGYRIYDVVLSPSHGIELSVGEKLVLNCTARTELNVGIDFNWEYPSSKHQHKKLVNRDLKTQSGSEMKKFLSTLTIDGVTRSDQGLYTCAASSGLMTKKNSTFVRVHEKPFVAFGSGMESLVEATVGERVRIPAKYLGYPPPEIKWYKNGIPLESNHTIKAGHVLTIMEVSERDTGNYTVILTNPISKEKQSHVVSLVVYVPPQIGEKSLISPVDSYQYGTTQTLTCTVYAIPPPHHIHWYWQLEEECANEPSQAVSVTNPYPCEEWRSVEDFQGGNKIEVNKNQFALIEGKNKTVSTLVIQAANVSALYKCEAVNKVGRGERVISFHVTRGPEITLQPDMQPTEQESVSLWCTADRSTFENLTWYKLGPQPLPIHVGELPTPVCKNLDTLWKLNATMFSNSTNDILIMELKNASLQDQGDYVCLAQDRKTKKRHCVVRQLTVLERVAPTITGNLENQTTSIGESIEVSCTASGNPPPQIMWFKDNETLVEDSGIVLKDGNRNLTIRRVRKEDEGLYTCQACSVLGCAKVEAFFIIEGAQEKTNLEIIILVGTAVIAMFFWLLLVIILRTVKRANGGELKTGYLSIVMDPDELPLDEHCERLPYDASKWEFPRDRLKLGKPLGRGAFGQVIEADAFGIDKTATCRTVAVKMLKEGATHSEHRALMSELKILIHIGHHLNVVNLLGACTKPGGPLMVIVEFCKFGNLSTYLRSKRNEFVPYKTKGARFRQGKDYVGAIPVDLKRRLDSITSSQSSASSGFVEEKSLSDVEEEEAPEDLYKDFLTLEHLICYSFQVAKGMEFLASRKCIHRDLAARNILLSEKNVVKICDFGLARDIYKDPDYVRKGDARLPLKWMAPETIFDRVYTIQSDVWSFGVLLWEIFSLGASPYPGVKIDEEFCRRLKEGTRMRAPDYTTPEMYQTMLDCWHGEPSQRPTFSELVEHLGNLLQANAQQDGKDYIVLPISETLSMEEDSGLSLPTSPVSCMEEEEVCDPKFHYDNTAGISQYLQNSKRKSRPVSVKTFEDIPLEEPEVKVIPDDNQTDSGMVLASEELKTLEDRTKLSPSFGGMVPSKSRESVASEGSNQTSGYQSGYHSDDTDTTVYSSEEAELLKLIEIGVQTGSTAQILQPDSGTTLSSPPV
Assay [19] shares this target. To be noted: at 1 µM.
For assay [20], the target named is Mast/stem cell growth factor receptor Kit (Homo sapiens) (UniProt P10721). The note with it: at 0.1 µM.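 Note: values are mean inhibition of KIT, from the GSK PKIS dataset.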
Sequence of Mast/stem cell growth factor receptor Kit (Homo sapiens) (P10721 whole entry): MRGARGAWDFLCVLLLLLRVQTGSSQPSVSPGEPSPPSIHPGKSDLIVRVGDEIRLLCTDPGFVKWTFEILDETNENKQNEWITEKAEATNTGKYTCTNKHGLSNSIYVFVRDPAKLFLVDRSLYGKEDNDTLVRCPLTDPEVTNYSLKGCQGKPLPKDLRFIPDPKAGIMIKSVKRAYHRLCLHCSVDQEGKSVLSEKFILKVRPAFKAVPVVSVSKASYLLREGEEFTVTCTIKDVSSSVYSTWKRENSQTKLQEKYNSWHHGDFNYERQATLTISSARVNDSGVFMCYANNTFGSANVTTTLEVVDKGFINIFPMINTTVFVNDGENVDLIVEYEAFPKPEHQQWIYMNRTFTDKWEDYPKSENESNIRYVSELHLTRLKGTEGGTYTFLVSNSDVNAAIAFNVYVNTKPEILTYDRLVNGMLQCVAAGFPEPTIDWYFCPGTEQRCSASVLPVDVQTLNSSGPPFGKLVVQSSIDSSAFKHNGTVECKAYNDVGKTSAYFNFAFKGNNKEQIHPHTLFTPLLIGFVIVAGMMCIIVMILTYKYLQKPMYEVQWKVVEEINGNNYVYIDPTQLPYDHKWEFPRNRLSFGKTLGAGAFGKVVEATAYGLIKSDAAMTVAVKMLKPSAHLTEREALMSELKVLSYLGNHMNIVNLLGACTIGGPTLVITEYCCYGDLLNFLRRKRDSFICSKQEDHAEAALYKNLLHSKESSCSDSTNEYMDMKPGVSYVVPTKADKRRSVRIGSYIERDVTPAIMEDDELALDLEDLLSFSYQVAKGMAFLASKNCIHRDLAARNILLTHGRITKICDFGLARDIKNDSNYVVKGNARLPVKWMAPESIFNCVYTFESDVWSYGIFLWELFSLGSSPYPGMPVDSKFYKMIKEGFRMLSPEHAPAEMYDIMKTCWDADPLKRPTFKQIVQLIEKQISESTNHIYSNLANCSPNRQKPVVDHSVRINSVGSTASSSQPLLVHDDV

Regarding `FC(F)(F)c1cccc(-c2nn3ncccc3c2-c2ccnc(Nc3ccc4c(c3)OCCO4)n2)c1`, the inhibition in assay [1] was 48.1%; in [2], 5.43%; in assay [3], 31.2%; in assay [4], -0.53%; in assay [5], 1.37%; in [6], -1.37%. The inhibition in [7] is 3.05%; in assay [8], 0.31%; in [9], 1.27%; in assay [10], 0.97%; in [11], 2.97%; in [12], -1.29%. The inhibition in assay [13] was -0.53%; in assay [14], 0.96%; in [15], 1.37%; in assay [16] it was -0.61%; in [17], 0.66%; in assay [18], 12.6%. Further, the inhibition in assay [19] came to 49.6%; in assay [20] it was 2.36%.

Consider `COC(=O)Nc1nc2ccc(S(=O)(=O)c3ccc(NC(=O)Nc4cc(C(F)(F)F)ccc4F)cc3)cc2[nH]1`, for which the inhibition in assay [1] stood at 1.28%; in [2], 3.3%; in assay [3] it was 7.43%; in [4], 1.19%; in [5], 1.62%; in [6], 0.84%. Besides, the inhibition in assay [7] is 1.88%; in assay [8], 0.18%; in [9], 1.09%; in [10], 1.08%; in [11] it was 2.62%; in assay [12], 0.99%. Also, the inhibition is -1.29% in [13]; 1.28% in [14]; 1.9% in assay [15]; -1.12% in assay [16]; 0.84% in assay [17]; 4.59% in assay [18]. Further, the inhibition in [19] is 6.23%; in [20], 2.47%.

With `Fc1cccc(COc2ccc(Nc3ncnc4sc(-c5ccco5)cc34)cc2Cl)c1`, the inhibition in assay [1] was 4.89%; in assay [2], 4.32%; in assay [3], 6.64%; in [4], 0.23%; in assay [5], 0.87%; in assay [6], 1.94%. The inhibition in assay [7] is 2.78%; in assay [8], 2.1%; in assay [9], 2.84%; in [10] it was 0.55%; in [11] it was 3.14%; in [12], 0.17%. In addition, the inhibition is 3.56% in assay [13]; 1.34% in assay [14]; 1.22% in [15]; -3.93% in assay [16]; -1.55% in assay [17]; 3.37% in assay [18]. Moreover, the results for the inhibition in [19] and in [20] were 10.4% and 6.1%, respectively.

Consider `O=C(Nc1n[nH]c2cc(-c3ccc(F)cc3)ccc12)C1CC1`, for which the inhibition was 3.69% in assay [1]; 5.36% in assay [2]; 8.36% in assay [3]; 4.19% in assay [4]; 0.88% in assay [5]; 3.21% in assay [6]. Besides, the inhibition in [7] was found to be 5.18%; in [8] it was 1.75%; in [9], 1.45%; in [10] it was 1.07%; in [11], 2.49%; in assay [12], 1.55%. Moreover, the inhibition in [13] is 4.17%; in [14] it was 1.12%; in assay [15], 1.73%; in assay [16] it was -0.91%; in assay [17], -0.96%; in [18] it was 6.51%. Moreover, the inhibition in [19] is 19.5%; in assay [20], 3.1%.

Take `CCn1c(-c2nonc2N)nc2c(C#CC(C)(C)O)ncc(OC3CCNCC3)c21`: the inhibition was 5.91% in assay [1]; 3.4% in assay [2]; 7.03% in [3]; 1.97% in assay [4]; 2.36% in assay [5]; 1.46% in [6]. Also, the inhibition was 3.32% in assay [7]; 1.16% in [8]; 2.07% in assay [9]; 1.99% in assay [10]; 2.09% in [11]; 3.54% in assay [12]. In addition, the inhibition was 3.51% in assay [13]; 1.5% in assay [14]; 2.39% in assay [15]; -2.24% in [16]; -1.24% in [17]; 27.1% in assay [18]. In addition, the inhibition in assay [19] was determined as 76.1%; in assay [20], 2.24%.
